Among the data in PubChem BioAssay are z-score values, retold here.

A number with no mark means an inactive call.

The nature of the first assay: osmotic lysis modulators in infected erythrocytes, primary screen, PSAC antagonist project, cell-based, P. falciparum Indochina, OD700, 3 h (AID 1156). As to conditions: higher = more signal, called active from +8 up or from −8 down.
For `COCCCNC(=O)[C@@]1(Sc2ccc(C)cc2)CC(=O)N(C2Cc3ccccc3C2)[C@@H]1c1ccc(CO)cc1`, the z-score was 1.03.

On to `O=C1OCCC=C[C@H]2OC34C=CCN(c5ccc6ccccc6c5)C(=O)[C@H]3N(CCCO)C(=O)[C@@H]4C12` (stereo not given in full), for which the z-score was 0.676.

On to `COC(=O)[C@@]1(Cc2ccc(F)cc2)[C@H]2c3cc(C(=O)N(C)C)n(CCc4ccc(OC)c(Br)c4)c3C[C@H]2CN1C(=O)c1ccccc1`, for which the z-score was 0.746.

On to `[N-]=[N+]=Nc1ccccc1C[C@@]1(C(N)=O)N=C(c2ccc(OCCCO)cc2)O[C@@H]1c1ccccc1N=[N+]=[N-]`, for which the z-score is 2.63. As to `O=C(NCc1ccc(F)cc1)[C@H]1C[C@H]2C(=O)NCC(=O)N2[C@H]1c1ccc(O)cc1`, the z-score is -2.04. `C=CCNC(=O)[C@@H]1[C@H]2C(=O)O[C@H](c3ccccc3)[C@H](c3ccccc3)N2[C@H](c2ccccc2OCCO)[C@@]12C(=O)Nc1ccc(C#CCCO)cc12`: the z-score was 0.206. The same measure, in the same setting: under `CCOC(=O)C[C@H]1[C@H](OC(=O)Cc2ccc3c(c2)OCO3)[C@@H](NC(=O)C2CCCCC2)c2cc(OCCCO)ccc2N1C(=O)c1ccccc1` stands -0.481.

As to `COc1ccc([Si](C)(C)[C@@H]2[C@@H](CCO)O[C@]3(C(=O)N(Cc4ccccc4)c4ccc(N5CCOC5=O)cc43)[C@H]2C)cc1`, the z-score was 0.796. Take `C=C(/C(=C/C[C@H](OC(C)=O)c1ccc(CO)o1)c1cnc2ccccc2c1)C(C)C`: the z-score is 0.589.

Regarding `CCCCCCCCCCC(O)C1C=CC2C(=O)N(c3ccccc3)C(=O)C2N1Nc1ccc(C#N)cc1` (stereo not given), the z-score was 0.0103.

A further assay is described as follows: PSAC antagonists in infected red cells, primary screen, cell-based, P. falciparum Indochina, OD700, 18 h (AID 1157). As to conditions: P. falciparum Indochina infected erythrocytes, osmotic lysis OD700, 18 h; higher = more signal, called active from +8 up or from −8 down.
For `COc1cc2c(cc1O)C(c1cccs1)N(Cc1cc3c(cc1Br)OCO3)CC2` (stereo not given), the z-score was 1.41. On to `CCC#CCN(Cc1ccccc1Br)[C@H](/C=C/C1CC1)[C@@H](O)Cc1ccccc1`, for which the z-score is -1.53. Take `COC(=O)[C@@]1(Cc2ccccc2)[C@H]2c3cc(C(=O)N4CCCC4)n(CCc4ccccn4)c3C[C@H]2CN1C(=O)c1ccccc1`: the z-score was 0.569. On the same count and under the same terms, the figure for `CCCCC(CC)C(O)C1C=CC2C(=O)N(c3ccccc3)C(=O)C2N1Nc1ccccc1F` (stereo not given) is -1.57; for `[N-]=[N+]=Nc1ccccc1[C@@H]1OC(c2ccc(OCCCO)cc2)=N[C@]1(Cc1ccccc1)C(=O)N1CCCCC1` it is 4; for `CC1CC/C=C\[C@H]2OC34C=CCN(C(C)C)C(=O)[C@H]3N(CCO)C(=O)[C@@H]4C2C(=O)O1` (stereo not given in full) it is 0.112. Turning to `CCOC(=O)C1=C[C@@H](C(C)(C)C)N(S(=O)(=O)c2ccc(C)cc2)[C@H]1c1cccc2ccccc12`, the z-score is 0.193.

For `CC(C)[Si]1(C(C)C)OCc2cc(-c3ccc(-c4ccc(Cl)c(Cl)c4)o3)nc(-c3ccccc3)c21`, the z-score is 0.138. As for `CCCCCCc1nc(Cc2cc(OC)c(OC)c(OC)c2)cc2c1[Si](C(C)C)(C(C)C)OC2`, the z-score is -0.718. Turning to `C=CC[C@@H](OC(=O)Nc1ccc(SC)cc1)c1ccc(O)c(F)c1`, the z-score is 1.04.

As for `Cc1ccc(NN2C(C(O)c3c(F)cccc3Cl)C=CC3C(=O)N(C4CCCCC4)C(=O)C32)cc1` (stereo not given), the z-score was 0.902. As to `COc1ccc([Si](C)(C)[C@@H]2[C@@H](CC(=O)N(CCO)Cc3ccccc3)O[C@]3(C(=O)N(Cc4cccc(N5CCCCC5=O)c4)c4ccccc43)[C@H]2C)cc1`, the z-score is 1.14.

For `NC(=O)[C@H]1[C@@H]2C(=O)O[C@@H](c3ccccc3)[C@@H](c3ccccc3)N2[C@@H](c2ccc(OCCO)cc2)[C@]12C(=O)Nc1ccc(C#CCCO)cc12`, the z-score is 0.466. Same read-out and setting: the figure for `COc1cc(C(O)C2C=CC3C(=O)N(C)C(=O)C3N2Nc2ccccc2)cc(OC)c1OC` (stereo not given) is 1.07; for `C#Cc1cc2ccccc2oc1=O` it is 0.656; for `CC(=O)NCCCC[C@@H]1NC(=O)[C@@H]2C[C@H](C(=O)NCCCCCN)[C@H](c3cccc(OCCO)c3)N2C1=O` it is -1.27. Turning to `COc1ccc(CCNC(=O)[C@@]2(c3ccc([N+](=O)[O-])cc3)CC(=O)N(C3CCCCC3)[C@@H]2c2ccc(CO)cc2)cc1`, the z-score was -0.383. Still for that read-out and setting: under `NCCCCCNC(=O)[C@@H]1C[C@@H]2C(=O)N[C@@H](CCCCN)C(=O)N2[C@@H]1c1ccc(O)cc1` stands 0.937; under `NCCCCCNC(=O)[C@H]1C[C@H]2C(=O)N3CCC[C@H]3C(=O)N2[C@H]1c1cccc(OCCO)c1`, 0.301. Take `COCCOC(=O)N1C(=O)[C@@]2(c3cc(C#CCCO)ccc31)[C@H](c1ccc(OCCO)cc1)N1[C@H](c3ccccc3)[C@H](c3ccccc3)OC(=O)[C@H]1[C@@H]2C(=O)Nc1nc2ccccc2s1`: the z-score was 0.678. Same read-out and setting: the figure for `COC(=O)C1=CC(CCCO)=CC(c2cccs2)N(C)C=C1C(=O)OC` (stereo not given) is 0.426; for `COCCOC(=O)N1C(=O)[C@@]2(c3cc(C#CC4(O)CCCCCC4)ccc31)[C@H](c1ccc(O)cc1)N1[C@H](c3ccccc3)[C@H](c3ccccc3)OC(=O)[C@H]1[C@@H]2C(=O)N1CCN(c2ncccn2)CC1` it is -0.0236. As for `COc1ccc([Si](C)(C)[C@@H]2[C@@H](CCO)O[C@]3(C(=O)N(Cc4cccc(NC(=O)[C@H](C)O)c4)c4ccccc43)[C@H]2C)cc1`, the z-score was 1.35. Consider `Cc1ccc(S[C@]2(C(=O)O)CC(=O)N(C3CCCCC3)[C@@H]2c2ccc(CO)cc2I)cc1`, for which the z-score was 0.99.

Regarding `O=C1C[C@]2(c3ccc([N+](=O)[O-])cc3)C(=O)N(C3CC3)c3cc(CO)ccc3[C@H]2N1CC12CC3CC(CC(C3)C1)C2`, the z-score was 0.255. Same read-out and setting: under `COCCCNC(=O)[C@@]1(Sc2ccc(C)cc2)CC(=O)N(C2Cc3ccccc3C2)[C@@H]1c1ccc(CO)cc1` stands -1.78; under `O=C1OCCC=C[C@H]2OC34C=CCN(c5ccc6ccccc6c5)C(=O)[C@H]3N(CCCO)C(=O)[C@@H]4C12` (stereo not given in full), -1.27.

On to `COC(=O)[C@@]1(Cc2ccc(F)cc2)[C@H]2c3cc(C(=O)N(C)C)n(CCc4ccc(OC)c(Br)c4)c3C[C@H]2CN1C(=O)c1ccccc1`, for which the z-score was -1.96. Consider `[N-]=[N+]=Nc1ccccc1C[C@@]1(C(N)=O)N=C(c2ccc(OCCCO)cc2)O[C@@H]1c1ccccc1N=[N+]=[N-]`, for which the z-score was 1.35. In the case of `O=C(NCc1ccc(F)cc1)[C@H]1C[C@H]2C(=O)NCC(=O)N2[C@H]1c1ccc(O)cc1`, the z-score is 0.4. `C=CCNC(=O)[C@@H]1[C@H]2C(=O)O[C@H](c3ccccc3)[C@H](c3ccccc3)N2[C@H](c2ccccc2OCCO)[C@@]12C(=O)Nc1ccc(C#CCCO)cc12`: the z-score is 0.778. For the molecule `CCOC(=O)C[C@H]1[C@H](OC(=O)Cc2ccc3c(c2)OCO3)[C@@H](NC(=O)C2CCCCC2)c2cc(OCCCO)ccc2N1C(=O)c1ccccc1`, the z-score is 0.0872. Regarding `COc1ccc([Si](C)(C)[C@@H]2[C@@H](CCO)O[C@]3(C(=O)N(Cc4ccccc4)c4ccc(N5CCOC5=O)cc43)[C@H]2C)cc1`, the z-score was -1.09. As to `C=C(/C(=C/C[C@H](OC(C)=O)c1ccc(CO)o1)c1cnc2ccccc2c1)C(C)C`, the z-score is 0.0124. As for `CCCCCCCCCCC(O)C1C=CC2C(=O)N(c3ccccc3)C(=O)C2N1Nc1ccc(C#N)cc1` (stereo not given), the z-score was 2.3.
